Source: PubChem (National Center for Advancing Translational Sciences (NCATS))
SARS PLP yeast = blocks SARS-CoV papain-like protease in a yeast assay | S. cerevisiae expressing SARS-CoV PLpro, growth rescue | Potency, µM (top dose mostly 32.9 µM), for the others: at the highest dose activity, positive = growth rescue, most hits filed as activators | hit rate 0.19% among 330,000 | AID 485353; calls by dose curve; also: 0% is about no effect; nearly all actives have a fitted effect of over 55% in size
Pf growth 96h = P. falciparum growth inhibition at 96 hour, primary screen for plastid delayed-death inhibitors. hit rate 6.9% among 320,000. P. falciparum luciferase reporter growth, 96 h. Potency, µM (doses to about 28.7 µM), for the others: at the highest dose activity change, negative = inhibition, actives largely listed as inhibitors; also: % is scaled to controls: 0 for no effect and ±100 for the full control effect
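Delayed-death screen, second-generation endpoint: infected erythrocytes, 2% hematocrit, 0.05% parasitemia final; 96 hours at 37 C, 5% CO2; luciferase detection reagent; luminescence decrease equals reduced growth.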
Sm TGR block = inhibitors of Schistosoma mansoni thioredoxin glutathione reductase. Potency, µM (top dose mostly 114 µM), without a hit: at the top dose activity change, negative = inhibition, usual class: inhibitors. AID 485364. Q962Y6. hit rate 3% among 360,000. purified TGR, DTNB reduction, TNB absorbance 405 nm; also: % is scaled to controls: 0 for no effect and ±100 for the full control effect; nearly all actives have a fitted effect of over 60% in size
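First, TGR (20 nM dispensed) and NADPH were mixed with compound. Second, a 15 min room-temperature incubation followed. Third, further NADPH and then DTNB were added to start the reaction. Finally, TNB absorbance was monitored kinetically.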
Pf growth 48h = inhibits P. falciparum growth in the first generation, 48 h. P. falciparum luciferase growth in erythrocytes, 48 h. Potency, µM (series often up to 28.7 µM), without a hit: top-dose activity change, negative = inhibition, actives largely listed as inhibitors. hit rate 5.9% among 310,000; also: % is scaled to controls: 0 for no effect and ±100 for the full control effect
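Compounds are pin-transferred into medium, infected erythrocytes (2% hematocrit, 0.1% parasitemia final) are added, and plates sit one parasite generation at 37 C in 5% CO2. Detection reagent is then added and luminescence measured.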
Numbers without * were called inactive; [ ] = dose if it differs, or a comment. The list is not random: actives were taken first. Their share in the collection is about 12%. Unless noted, calls follow the shape of the dose curve; as a rule, active = well fitted curve in the direction sought with a large enough effect; inconclusive = small, poorly fitted or top-dose-only effect, or another doubt; inactive = no such curve, though single readings can be large; an effect the other way counts as inactive or inconclusive. Potency is read from the fitted curve at half-maximal effect.

`Cc1cccc(NC(=O)c2ccc(F)c(S(=O)(=O)NCc3ccco3)c2)c1` gave SARS PLP yeast 4%, Pf growth 96h inconclusive, Sm TGR block 28µM* and Pf growth 48h 0%.
Screening Cc1ccc2oc(C(=O)N(C)Cc3cnccn3)c(C)c2c1 returned SARS PLP yeast -1%, Pf growth 96h inconclusive, Sm TGR block 8% and Pf growth 48h 2.9µM*.
`CC(C)Sc1nc2ccccc2c(=O)[nH]1` gave SARS PLP yeast 6%, Pf growth 96h -10% and Sm TGR block -5%.
Screening Cc1ccccc1S(=O)(=O)Cc1ccc(C(=O)N(C)C2CCCCC2)o1 returned SARS PLP yeast -5%, Pf growth 96h inconclusive, Sm TGR block 25µM* and Pf growth 48h 0%.
For COc1cccc(C(=O)NCC(=O)OCc2cc(=O)n3nc(C)sc3n2)c1 the results were Sm TGR block 8%.
COCCN(Cc1ccccc1)C(=O)c1ccc(C(=O)c2ccccc2)cc1 was read as SARS PLP yeast 0%, Pf growth 96h inconclusive, Sm TGR block -12% and Pf growth 48h inconclusive.
Screening Cc1ccc(CNC(=O)C23CN(Cc4ccccc4)CC2C(c2ccc([N+](=O)[O-])cc2)=NO3)o1 (configuration not stated) returned SARS PLP yeast -7%, Pf growth 96h inconclusive, Sm TGR block -18% and Pf growth 48h inconclusive.
Screening CC1(O)c2ccccc2C(=O)N1Cc1ccccc1 (configuration not stated) returned SARS PLP yeast -7%, Pf growth 96h 1%, Sm TGR block 1% and Pf growth 48h -2%.
`CCOC(=O)c1c(C)[nH]c(C(=O)OCc2csc(CC(=O)Nc3ccccc3C)n2)c1C` gave SARS PLP yeast -7%, Pf growth 96h 12µM*, Sm TGR block -3% and Pf growth 48h 9.3µM*.
`CC(C)(C)c1ccc(N2C(=O)CSC2c2cccnc2)cc1` (configuration not stated) gave SARS PLP yeast 1%, Pf growth 96h inconclusive, Sm TGR block 6% and Pf growth 48h 1.2µM*.
Screening O=C(NC(=S)Nc1ccccc1Br)C1CCCC1 returned SARS PLP yeast 5%, Pf growth 96h 12%, Sm TGR block 13µM* and Pf growth 48h 3%.
For Cn1c(=NC(=O)c2ccc(S(=O)(=O)N3CCCC3)cc2)sc2cc(F)ccc21 the results were Sm TGR block 21%.
Screening COc1cccc2sc(N(Cc3cccnc3)C(=O)C3COc4ccccc4O3)nc12 (configuration not stated) returned Sm TGR block -4%.
CCOc1ccc(S(=O)(=O)N2CCC(C(=O)NCC3CCCO3)CC2)cc1C (configuration not stated) was read as SARS PLP yeast 1%, Pf growth 96h 2.3µM*, Sm TGR block -1% and Pf growth 48h 10%.
Screening CCC(c1nnnn1CC1CCCO1)N(CCCO)Cc1cc2cccc(C)c2[nH]c1=O (configuration not stated) returned SARS PLP yeast 7%, Pf growth 96h inconclusive and Sm TGR block -2%.
Cc1cc(C)n(-c2c(C)[nH]c3ccccc23)n1 was read as SARS PLP yeast 0%, Pf growth 96h 9.3µM*, Sm TGR block -20% and Pf growth 48h inconclusive.
Screening Cc1ccc(-c2ccc(NC(=O)C3C4C=CC(C4)C3C(=O)O)cc2)o1 (configuration not stated) returned SARS PLP yeast 8%, Pf growth 96h 176% and Sm TGR block 45µM*.
`COc1cc(NC(=O)Cn2nnc(-c3ccc(C(F)(F)F)cc3)n2)c(C(=O)O)cc1OC` gave Sm TGR block 8%.
CC(=O)NC(CC(=O)N(Cc1ccccc1)c1cccc(C)c1)c1ccccc1 (configuration not stated) was read as SARS PLP yeast 8%, Pf growth 96h inconclusive, Sm TGR block 7% and Pf growth 48h inconclusive.
For Cc1nnc(SCCn2c(N3CCN(Cc4ccccc4)CC3)nc3c2c(=O)[nH]c(=O)n3C)s1 the results were SARS PLP yeast 0%, Pf growth 96h 7.4µM*, Sm TGR block -22% and Pf growth 48h inconclusive.
For CCn1cnc2c1c(=O)n(CC(=O)NN)c(=O)n2Cc1ccccc1 the results were SARS PLP yeast 1%, Pf growth 96h inconclusive and Sm TGR block -31%.
Screening O=C(COC(=O)/C=C/c1ccc(C(F)(F)F)cc1)NCC1CCCO1 (configuration not stated) returned SARS PLP yeast 2%, Pf growth 96h 22%, Sm TGR block 0% and Pf growth 48h inconclusive.
Screening COC(CNC(=O)c1ccc2nc(-c3ccccc3)c(-c3ccccc3)nc2c1)OC returned SARS PLP yeast 1%, Pf growth 96h inconclusive, Sm TGR block -26% and Pf growth 48h -28%.
C[n+]1c(/C=C/c2ccc3c(c2)OCO3)ccc2ccccc21 was read as SARS PLP yeast -4%, Pf growth 96h -18%, Sm TGR block 4% and Pf growth 48h 429%.
Screening CCC(=O)Nc1cccc(NC(=S)NC(=O)c2cccs2)c1 returned SARS PLP yeast -4%, Pf growth 96h 14%, Sm TGR block 25µM* and Pf growth 48h 171%.
`CCc1ccc(CNC(=O)c2cnc3c(C)cccn3c2=O)cc1` gave Sm TGR block -4%.
O=C1ON=C(c2ccccc2)/C1=C/c1ccc(OS(=O)(=O)c2ccccc2)cc1 was read as SARS PLP yeast 0%, Pf growth 96h 32%, Sm TGR block 8.9µM* and Pf growth 48h 15%.
CC(Nc1ncnc2nc[nH]c12)c1ccccc1 (configuration not stated) was read as SARS PLP yeast 3%, Pf growth 96h 13µM*, Sm TGR block -8% and Pf growth 48h inconclusive.
COc1ccccc1NC(=O)Nc1nnc(Cc2ccccc2F)s1 was read as SARS PLP yeast 1%, Pf growth 96h 12%, Sm TGR block 0% and Pf growth 48h 0%[0.00184 µM].
Cc1cc(C)n(C(=O)CNC(=O)c2cccc(Cl)c2)n1 was read as SARS PLP yeast -17%, Pf growth 96h -18%, Sm TGR block 0% and Pf growth 48h 1%.
Screening N#Cc1cccc(NC(=O)Cn2c3[n+](c4ccc(C(F)(F)F)cc42)CCCCC3)c1 returned SARS PLP yeast -13%, Pf growth 96h 0.83µM*, Sm TGR block 5% and Pf growth 48h 5.2µM*.
`Cc1cc(NCCCCO)n2c(nc3ccccc32)c1C#N` gave SARS PLP yeast 3%, Pf growth 96h 27%, Sm TGR block -7% and Pf growth 48h 10µM*.
For COc1ccc(C(=O)c2c3ccc(C(F)(F)F)cc3[n+]([O-])n2CCCC(N)=O)cc1 the results were SARS PLP yeast 1%, Pf growth 96h inconclusive, Sm TGR block -9% and Pf growth 48h inconclusive.
